Here are results for 30 compounds from PubChem BioAssay (EPA / NIEHS).

A word on the AC50: it is the midpoint of the concentration-response curve, whichever way the signal moves.

Activity calls are given as the source filed them. Rule for the calls: active = hit-call score of the fitted dose curve at least 0.9, where 1 is the maximum; inactive = score below 0.9.

The first assay can be described thus: APR_HepG2_MitoticArrest_72hr: Apredica 72-hour HepG2 Assay for Mitotic Arrest (AID 2282918). As to conditions: high-content imaging, actives raise or lower the signal. The method, boiled down: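 HepG2, 72 hr exposure, 0.39–200 uM in duplicate, 0.5% v/v DMSO final. Formaldehyde-fixed, Triton-permeabilized, anti-phospho-histone H3/FITC plus Hoechst. ArrayScan imaging at 20x; curves fit bidirectionally against DMSO baseline.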
On to `CC(C)CCCCCCOC(=O)c1ccc(C(=O)OCCCCCCC(C)C)c(C(=O)OCCCCCCC(C)C)c1`, for which the compound was called inactive.
As for `O=C(CCCCCCCCc1cccnc1)N1CCC(C=C(c2ccccc2)c2ccccc2)CC1`, the call was inactive.
With `COCCOc1cc2cc(C(=O)NC3CCN(C(C)C)CC3)n(CC(=O)Nc3ccc(Cl)cn3)c2cn1`, the AC50 was 63.2 µM (active).
`CCCCC(CC)COC(=O)CCCCCCCCC(=O)OCC(CC)CCCC` (stereo not given): the AC50 is 111 µM (active).
With `CCCCCCCCO`, the result was inactive.
Same read-out and setting: the entry for `Cn1c(=O)cc(Oc2ccc(F)cc2F)c2cnc(NCC(C)(C)O)nc21` is “inactive”.
Same read-out and setting: the entry for `O=C(O)CCN(C1(C(=O)NO)CCCC1)S(=O)(=O)c1ccc(Oc2ccc(F)cc2)cc1` is “inactive”.
The same measure, in the same setting: as for `Nc1nc2ncc(CNc3ccc(C(=O)N[C@@H](CCC(=O)O)C(=O)O)cc3)nc2c(=O)[nH]1`, the entry is “inactive”.
For the compound `CC(C)c1cccc(C(C)C)c1N1C(=O)c2ccc(O)cc2C1=O`, the half-maximal activity concentration (AC50) was 6.04 µM (active).
Take `CCOC(=O)COc1ccc2c(c1)CC(NCC(O)c1cccc(Cl)c1)CC2` (stereo not given): the half-maximal activity concentration (AC50) was 23.1 µM (active).
On to `O=c1[nH]c2ccc(S(=O)CCN3CCC(Cc4ccc(F)cc4)CC3)cc2o1` (stereo not given), for which the call was inactive.
The same measure, in the same setting: as for `COc1ccc2sc(C(=O)Nc3nnn[nH]3)c(OC(C)C)c2c1`, the entry is “inactive”.
The same measure, in the same setting: the entry for `CC(C)=CCC/C(C)=C/CO` is “inactive”; for `CC1(C)C(=O)N(Br)C(=O)N1Br` it is “inactive”.
For the compound `COc1ccc(/C=C/S(=O)(=O)NC(=O)c2ccc(C)cc2Cl)cc1`, the AC50 was 102 µM (active).
Consider `Cc1ccc(N)cc1O`, for which the call was inactive.
The same measure, in the same setting: as for `Nc1cccc(N)c1`, the entry is “inactive”.
On the same count and under the same terms, as for `COC(=O)c1ccccc1O`, the entry is “inactive”; as for `CCCCC(CC)COC(=O)c1ccc(C(=O)OCC(CC)CCCC)cc1` (stereo not given), “inactive”.
Still for that read-out and setting: the entry for `CC/C(=C\C(=N/O)C(N)=O)C(C)[N+](=O)[O-]` (stereo not given) is “inactive”; for `O=C(NS(=O)(=O)/C=C/c1ccccc1)c1ccc(F)cc1Cl` it is “inactive”; for `CCOCCO` it is “inactive”.
As to `CC[C@H]1OC(=O)[C@H](C)[C@@H](O[C@H]2C[C@@](C)(OC)[C@@H](O)[C@H](C)O2)[C@H](C)[C@@H](O[C@@H]2O[C@H](C)C[C@H](N(C)C)[C@H]2O)[C@](C)(O)C[C@@H](C)C(=O)[C@H](C)[C@@H](O)[C@]1(C)O`, the result was inactive.
Same read-out and setting: the entry for `CC[C@H]1CC[C@H](NCc2cc3c(cc2OC)[C@H]2C[C@H]2C(=O)N3C)[C@H](c2ccccc2)N1` is “inactive”.
On to `CC(C)CCO`, for which the result was inactive.
Same read-out and setting: as for `CNCc1ccc(NC(=O)c2c[nH]c3c2C(=O)CCC3)cc1`, the entry is “inactive”; as for `CC(C)CC(C)(O)C#CC(C)(O)CC(C)C` (stereo not given), “inactive”; as for `C1=CCCC=CCCC=CCC1`, “inactive”.
As for `CCCCCCc1ccc(O)cc1O`, the AC50 was 33.7 µM (active).
Consider `CN(C)c1ccc(Cc2ccc(N(C)C)cc2)cc1`, for which the AC50 was 30.7 µM (active).

Another assay is described as follows: APR_HepG2_P-H2AX_24hr: Apredica 24-hour HepG2 Assay for H2AX Phosphorylation (AID 2282920). As to conditions: high-content imaging, actives raise or lower the signal. The method, boiled down:
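HCS fluorescence imaging of phospho-H2A.x immunostain (with Hoechst 33342 nuclear counterstain) in HepG2 after 24 hr compound exposure; 10 concentrations, 0.39–200 uM, duplicate wells, 0.5% v/v DMSO. Gain or loss of signal fitted relative to DMSO baseline.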
For the compound `CC(C)CCCCCCOC(=O)c1ccc(C(=O)OCCCCCCC(C)C)c(C(=O)OCCCCCCC(C)C)c1`, the result was inactive.
`O=C(CCCCCCCCc1cccnc1)N1CCC(C=C(c2ccccc2)c2ccccc2)CC1`: the result was inactive.
As for `COCCOc1cc2cc(C(=O)NC3CCN(C(C)C)CC3)n(CC(=O)Nc3ccc(Cl)cn3)c2cn1`, the half-maximal activity concentration (AC50) was 94.3 µM (active).
Turning to `CCCCC(CC)COC(=O)CCCCCCCCC(=O)OCC(CC)CCCC` (stereo not given), the AC50 is 116 µM (active).
Regarding `CCCCCCCCO`, the outcome was inactive.
Same read-out and setting: the entry for `Cn1c(=O)cc(Oc2ccc(F)cc2F)c2cnc(NCC(C)(C)O)nc21` is “inactive”; for `O=C(O)CCN(C1(C(=O)NO)CCCC1)S(=O)(=O)c1ccc(Oc2ccc(F)cc2)cc1` it is “inactive”.
On the same count and under the same terms, the entry for `Nc1nc2ncc(CNc3ccc(C(=O)N[C@@H](CCC(=O)O)C(=O)O)cc3)nc2c(=O)[nH]1` is “inactive”.
Take `CC(C)c1cccc(C(C)C)c1N1C(=O)c2ccc(O)cc2C1=O`: the half-maximal activity concentration (AC50) was 44 µM (active).
For the compound `CCOC(=O)COc1ccc2c(c1)CC(NCC(O)c1cccc(Cl)c1)CC2` (stereo not given), the half-maximal activity concentration (AC50) was 23.2 µM (active).
On to `O=c1[nH]c2ccc(S(=O)CCN3CCC(Cc4ccc(F)cc4)CC3)cc2o1` (stereo not given), for which the compound was called inactive.
Same read-out and setting: as for `COc1ccc2sc(C(=O)Nc3nnn[nH]3)c(OC(C)C)c2c1`, the entry is “inactive”; as for `CC(C)=CCC/C(C)=C/CO`, “inactive”.
For the compound `CC1(C)C(=O)N(Br)C(=O)N1Br`, the compound was called inactive.
Turning to `COc1ccc(/C=C/S(=O)(=O)NC(=O)c2ccc(C)cc2Cl)cc1`, the AC50 was 106 µM (active).
Turning to `Cc1ccc(N)cc1O`, the compound was classed as inactive.
As to `Nc1cccc(N)c1`, the AC50 was 48.3 µM (active).
On to `COC(=O)c1ccccc1O`, for which the outcome was inactive.
The same measure, in the same setting: the entry for `CCCCC(CC)COC(=O)c1ccc(C(=O)OCC(CC)CCCC)cc1` (stereo not given) is “inactive”.
Turning to `CC/C(=C\C(=N/O)C(N)=O)C(C)[N+](=O)[O-]` (stereo not given), the call was inactive.
On the same count and under the same terms, as for `O=C(NS(=O)(=O)/C=C/c1ccccc1)c1ccc(F)cc1Cl`, the entry is “inactive”.
Same read-out and setting: the entry for `CCOCCO` is “inactive”; for `CC[C@H]1OC(=O)[C@H](C)[C@@H](O[C@H]2C[C@@](C)(OC)[C@@H](O)[C@H](C)O2)[C@H](C)[C@@H](O[C@@H]2O[C@H](C)C[C@H](N(C)C)[C@H]2O)[C@](C)(O)C[C@@H](C)C(=O)[C@H](C)[C@@H](O)[C@]1(C)O` it is “inactive”.
Still for that read-out and setting: as for `CC[C@H]1CC[C@H](NCc2cc3c(cc2OC)[C@H]2C[C@H]2C(=O)N3C)[C@H](c2ccccc2)N1`, the entry is “inactive”.
Consider `CC(C)CCO`, for which the result was inactive.
Same read-out and setting: as for `CNCc1ccc(NC(=O)c2c[nH]c3c2C(=O)CCC3)cc1`, the entry is “inactive”.
The same measure, in the same setting: as for `CC(C)CC(C)(O)C#CC(C)(O)CC(C)C` (stereo not given), the entry is “inactive”; as for `C1=CCCC=CCCC=CCC1`, “inactive”.
`CCCCCCc1ccc(O)cc1O`: the half-maximal activity concentration (AC50) was 101 µM (active).
For the compound `CN(C)c1ccc(Cc2ccc(N(C)C)cc2)cc1`, the compound was called inactive.
